# In PubChem BioAssay (NCI):
# About 83,000 compounds went through this panel and 20% of them were active in at least one assay; those are over-represented in the sample as a whole.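 Percent growth is the endpoint: 0 to 100 indicates growth inhibition (40 means 60% inhibition), 0 means no net growth, and negative values indicate cell death.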 The source made the active and inactive calls. The calls were made as follows: active = growth percent below 10; inactive = the rest.
# Tested on: A498 renal
# Assay: NCI-60 one-dose screen, 48 h (100 = growth as untreated, 0 = no growth, -100 = all killed)
# Settings: 10 µM unless noted
row,SMILES,growth
1,O=C(Nc1ccc(CN2CCOCC2)c(C(F)(F)F)c1)c1nc2ccc3[nH]ncc3c2c2c1CCCC2,113% (inactive)
2,CC(C)[C@H]1CCC2=C3CC[C@]45OC(=O)[C@@]6(CCC(C)(C)C[C@H]64)CC[C@@]5(C)[C@]3(C)CC[C@@]21C,103% [100 µM] (inactive)
3,Cc1ccc2c(c1)/C(=N\N=C/c1cn(C(C)C)c3ccccc13)C(=O)N2,86.1% (inactive)
4,COc1ccc(C(=O)c2nccc3cc(OC)c(OC)cc23)cc1OC,64.6% (inactive)
5,Nc1cc(C(=O)O)[nH]c(=S)n1,101% (inactive)
6,CC1(C)CC[C@]2(C(=O)O)CC[C@]3(C)C(=CC[C@@H]4[C@@]5(C)C/C(=C/c6cccnc6)[C@H](O)C(C)(C)[C@@H]5CC[C@]43C)[C@@H]2C1,23.9% [100 µM] (inactive)
7,ClC1=C(Cl)C(Cl)=C(Cl)C1=Cc1ccccc1,-74.1% (active)
8,CCCCC(CCCCCC(CCCC)C1NC(C)Cc2cc(OC)c(OC)cc21)C1NC(C)Cc2cc(OC)c(OC)cc21 (stereo not drawn),-12.3% (active)
9,COc1ccccc1S(=O)Nc1ccccc1 (stereo not drawn),82.9% (inactive)
10,Cc1cnc(N)nc1OCC(C)(C)CNC(=O)c1cccc(-c2ccc(S(=O)(=O)Nc3ccc4c(c3)N(C(=O)C3CC3)CCC4)cc2)c1,37.3% (inactive)
11,C=C(C)[C@@H]1CC[C@]2(COC(=O)c3ccccc3C(=O)O)CC[C@]3(C)[C@H](CC[C@@H]4[C@@]5(C)CC[C@H](OC(=O)c6ccccc6C(=O)O)C(C)(C)[C@@H]5CC[C@]43C)[C@@H]12,-0.192% [100 µM] (active)
12,Cc1cc(N2CCCCCC2)nc(N2CCN(CC(=O)Nc3ccc4c(ccn4Cc4ccccc4)c3)CC2)n1,8.99% (active)
13,CC1(C)C(=O)/C(=C\c2cccnc2)C[C@]2(C)[C@H]3CC[C@@H]4[C@H]5[C@H](C(=O)/C=C/c6cccnc6)CC[C@]5(C(=O)O)CC[C@@]4(C)[C@]3(C)CC[C@@H]12,-77.5% [100 µM] (active)
14,CCN(CC)CCSC(=O)C(O)(c1ccccc1)C1CCCC1 (stereo not drawn),95.7% (inactive)
15,O=C(NNc1ccc(-c2ccccc2)nn1)c1ccccc1,92.4% (inactive)
16,Cc1cc2c(C(C)C)c(O)c(O)c(C=NCc3ccoc3)c2c(O)c1-c1c(C)cc2c(C(C)C)c(O)c(O)c(C=NCc3ccco3)c2c1O,80.1% (inactive)
17,c1ccc(-c2nnc(-c3c[nH]c4ncccc34)s2)cc1,67.3% (inactive)
18,Cc1ccc(-c2cc(-c3ccc(C)cc3)nc(NCCNc3ccnc4cc(Cl)ccc34)n2)cc1,68.4% (inactive)
19,Cn1cc(-c2noc(C(=O)c3cn(C)c4ncccc34)n2)c2ccccc21,69.9% (inactive)

row,SMILES,growth
1,Cc1cc(NN=C(c2ccc(O)cc2)c2ccc(O)cc2)c([N+](=O)[O-])cc1[N+](=O)[O-],85.9% (inactive)
2,O=C(C[n+]1ccn(CC(OCc2ccc(Cl)cc2Cl)c2ccc(Cl)cc2Cl)c1)c1ccc(F)cc1 (stereo not drawn),-12.3% (active)
3,COc1cc(-c2nc(SCCC(C)C)nc(Nc3ccc(S(N)(=O)=O)cc3)c2C#N)cc(OC)c1OC,43.5% (inactive)
4,CC(C)=CCC[C@](C)(O)[C@H]1CC[C@]2(C)[C@@H]1CC[C@@H]1[C@@]3(C)CC[C@H](OC(=O)CCC(=O)O)C(C)(C)[C@@H]3CC[C@]12C,40.1% [100 µM] (inactive)
5,C=C(C)[C@@H]1CC[C@]2(C)[C@H](CC[C@@H]3[C@@H]([C@@](C)(O)CCC=C(C)C)CC[C@]32C)[C@@]1(C)CCC(=O)O,-20.2% [100 µM] (active)
6,O=C(CCN1CCCCC1)c1ccc2ccccc2c1,93.5% (inactive)
7,O=C(N/N=C/c1c(Cl)cccc1Cl)c1cccc(Nc2ccnc(C(F)(F)F)c2)c1,95.3% (inactive)
8,CCc1ccc(C2=C/C(=C/c3ccccc3)C(=O)N2CCc2ccc(S(N)(=O)=O)cc2)cc1,88.7% (inactive)
9,COc1cc2c(cc1OCCCCCOc1ccc(-n3c(C)nc4ccccc4c3=O)cc1)N=C[C@@H]1CCCN1C2=O,-71.9% (active)
10,CCN(CCO)CCC(=O)c1ccc([N+](=O)[O-])cc1,87% (inactive)
11,COc1c(B(O)O)cccc1-c1nc2ccc3[nH]ncc3c2c2c1CCC2,34.7% (inactive)
12,Cc1ccc(-c2cc(O)c(-c3ccc(C)cc3C)cc2O)c(C)c1,94.3% (inactive)
13,C=C(C)[C@@H]1CC[C@]2(c3ncc(C)o3)CC[C@]3(C)[C@H](CC[C@@H]4[C@@](C)(CCC#N)[C@H](C(=C)C)CC[C@]43C)[C@@H]12,-93.4% [100 µM] (active)
14,Nc1nc(Nc2ccccc2)c2ncn(Cc3ccc4c(c3)OCO4)c2n1,39.8% (inactive)
15,CC(=O)OC[C@]12CC[C@@H](C(=O)CBr)[C@@H]1[C@H]1CC[C@@H]3[C@@]4(C)CCCNC(C)(C)[C@@H]4CC[C@@]3(C)[C@]1(C)CC2,-84.5% [100 µM] (active)
16,C[C@@H]1C[C@H]2C(=O)O[C@@H](C)[C@H](NC(=O)[C@H](Cc3cc(F)cc(F)c3)NC(=O)Nc3ccc(Cl)cc3F)C(=O)N3C[C@H](O)C[C@H]3C(=O)N3CCN(C)C[C@H]3C(=O)N[C@@H](C)C(=O)N2C1,33.1% (inactive)
17,COC(=O)C(=Cc1ccccc1[N+](=O)[O-])C(=O)OC,69.1% (inactive)
18,CC1Cc2c(Cl)ncnc2N(C)c2ccc(Cl)cc21 (stereo not drawn),-34.9% (active)
19,CC1(C(=O)O)CCC(N)(C(=O)O)C1(C)C (stereo not drawn),87.7% (inactive)
